The subject of experiment [1] is Zika virus NS2B-NS3 protease (unlinked complex). The experiment can be described thus: Primary screen GU Rhodamine qHTS for Zika virus inhibitors: Unlinked NS2B-NS3 protease assay (AID 1347159). Also: % is scaled to controls: 0 for no effect and ±100 for the full control effect; nearly all actives have a fitted effect of over 60% in size. A digest of the protocol: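 Compounds, tested up to 114 microM, were incubated for 15 minutes with 25 nM unlinked NS2B-NS3 protease at pH 8.0. Cleavage of 1.5 microM Rhodamine110 substrate was then followed by fluorescence for 15 minutes.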
For orientation: qHTS replaces the single test concentration by a dilution series.

For experiment [2], the target named is Cytochrome P450 2D6 (Homo sapiens) (UniProt P10635). Put plainly: Cytochrome P450 family 2 subfamily D member 6 (CYP2D6) small molecule antagonists: luciferase biochemical (cell-free) qHTS assay (AID 1645840; active = well fitted curve in the direction sought with a large enough effect in the repeat runs; an effect the other way counts as inactive or inconclusive; also: nearly all actives have a fitted effect of over 55% in size; also: potency is read from the fitted curve at half-maximal effect; as to activity change, negative = inhibition: % is scaled to controls: 0 for no effect and ±100 for the full control effect). The method, boiled down: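 P450-Glo luminescent screen: recombinant CYP2D6 enzyme–proluciferin substrate mix preincubated with compound 10 min at room temperature, then NADPH regeneration added for 1 h at room temperature. Detection reagent added for 20 min; luciferin light read as relative luminescence units.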
Chain of Cytochrome P450 2D6 (Homo sapiens) (P10635 whole entry, looked up): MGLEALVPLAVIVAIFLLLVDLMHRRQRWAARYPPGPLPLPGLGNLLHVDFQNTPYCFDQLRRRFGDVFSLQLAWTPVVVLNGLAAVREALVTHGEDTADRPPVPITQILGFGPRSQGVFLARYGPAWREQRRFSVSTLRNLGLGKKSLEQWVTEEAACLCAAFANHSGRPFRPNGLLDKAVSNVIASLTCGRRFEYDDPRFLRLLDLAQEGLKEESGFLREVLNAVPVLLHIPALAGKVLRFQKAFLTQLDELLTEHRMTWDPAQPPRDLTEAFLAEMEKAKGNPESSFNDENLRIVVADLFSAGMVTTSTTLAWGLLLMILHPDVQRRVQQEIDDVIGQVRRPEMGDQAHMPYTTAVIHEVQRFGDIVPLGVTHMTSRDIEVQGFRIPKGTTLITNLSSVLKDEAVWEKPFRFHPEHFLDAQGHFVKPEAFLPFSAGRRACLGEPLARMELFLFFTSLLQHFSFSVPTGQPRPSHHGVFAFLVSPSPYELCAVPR

The target of experiment [3] is Cytochrome P450 2C9 (Homo sapiens) (UniProt P11712). The experiment can be described thus: Cytochrome P450 family 2 subfamily C member 9 (CYP2C9) small molecule antagonists: luciferase biochemical (cell-free) qHTS assay (AID 1645842; active = well fitted curve in the direction sought with a large enough effect in the repeat runs; an effect the other way counts as inactive or inconclusive; also: nearly all actives have a fitted effect of over 55% in size; also: potency is read from the fitted curve at half-maximal effect; as to activity change, negative = inhibition: % is scaled to controls: 0 for no effect and ±100 for the full control effect). A digest of the protocol:
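Luminescence, after 20 min with luciferin detection reagent, reflected CYP2C9 turnover during a 1 h NADPH-driven reaction at 37C. Enzyme-substrate mix contained 0.4% bovine serum albumin and was preincubated with compound 10 min at room temperature.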

Another experiment has as its system CRL-7250. The experiment can be described thus: Cytotoxic Profiling of Annotated Libraries Using Quantitative High-Throughput Screening (AID 1296008). Also: nearly all actives have a fitted effect of over 60% in size. Also: potency is read from the fitted curve at half-maximal effect. The note with it: Five cell lines viability, CellTiter-Glo ATP luminescence, 48-72 h; max response: stronger effect = lower value. The method, boiled down:
(§1)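 Cells exposed to compounds for 48 or 72 hr at 37 degrees Celsius. Viability read as ATP-coupled luminescence with CellTiter-Glo after 10 min at room temperature.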
For orientation: Cellular ATP, detected with luciferase, serves as a proxy for viable cell number.

The test system of the next experiment is SKOV3. The experiment can be described thus: Primary qHTS to identify gynecologic anti-cancer compounds using libraries of approved drugs and bioactive compounds (AID 1345084). Also: nearly all actives have a fitted effect of over 55% in size. Also: potency is read from the fitted curve at half-maximal effect. As to conditions: Gynecologic cancer cell panel viability, ATPlite luminescence, 48 h; series mostly up to 57.5 µM. A digest of the protocol:
(§2)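 Cell viability after 48 h drug treatment, ATPlite luminescence readout; five doses.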

Experiment [4] can be described thus: P-glycoprotein substrates identified in KB-8-5-11 adenocarcinoma cell line, qHTS therapeutic library screen (AID 1346987). Also: nearly all actives have a fitted effect of over 65% in size. Also: potency is read from the fitted curve at half-maximal effect. A digest of the protocol:
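P-gp-mediated resistance screen: KB-8-5-11 cells treated 72 h with compounds in dose-response. CellTiter-Glo viability.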

The nature of experiment [5]: qHTS to identify inhibitors of the type 1 interferon - major histocompatibility complex class I in skeletal muscle: primary screen against the NCATS Mechanism Interrogation Plate v5.0 (MIPE) Libary (AID 1347411).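 Also: plate controls were vehicle for no effect and reference inhibitor for full effect; nearly all actives have a fitted effect of over 65% in size.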 A digest of the protocol: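 Cells were genome-edited human myoblasts carrying a HiBit tag on endogenous HLA-B. They were treated with IFN-beta (4.0 ng/ml) and titrated compounds (top 46 uM) for 24 hrs before lytic HiBiT detection.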

For a further experiment, the system named is CAOV3. The experiment can be described thus: Primary qHTS to identify gynecologic anti-cancer compounds using libraries of approved drugs and bioactive compounds (AID 1345084). Also: nearly all actives have a fitted effect of over 55% in size. Also: potency is read from the fitted curve at half-maximal effect. As to conditions: Gynecologic cancer cell panel viability, ATPlite luminescence, 48 h; series mostly up to 57.5 µM. The method, boiled down:
as §2

For experiment [6], the target named is Catechol O-methyltransferase (Homo sapiens) (UniProt P21964). Put plainly: Confirmatory Screen for Target Class Profiling of Small Molecule Inhibitors of Methyltransferases (AID 1745852). As to activity change, negative = inhibition: % is scaled to controls: 0 for no effect and ±100 for the full control effect. The note with it: MTase-Glo luminescence, SAH detection, recombinant enzyme; measured here: COMT max response; stronger effect = lower value.
Chain of Catechol O-methyltransferase (Homo sapiens) (P21964 whole entry, looked up): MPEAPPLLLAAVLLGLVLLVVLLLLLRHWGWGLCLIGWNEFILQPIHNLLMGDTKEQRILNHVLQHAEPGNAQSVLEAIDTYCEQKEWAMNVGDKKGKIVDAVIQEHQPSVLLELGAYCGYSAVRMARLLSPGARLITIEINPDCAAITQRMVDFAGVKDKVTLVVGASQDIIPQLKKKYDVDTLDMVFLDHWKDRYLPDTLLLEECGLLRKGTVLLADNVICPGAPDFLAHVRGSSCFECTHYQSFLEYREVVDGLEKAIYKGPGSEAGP
The target in experiment [7] is Guanidinoacetate N-methyltransferase (Homo sapiens) (UniProt Q14353). The experiment is described as above. The note with it: activity change, negative = inhibition: at 57.3 µM (top of the series) unless noted.
For experiment [8], the target named is Nicotinamide N-methyltransferase (Homo sapiens) (UniProt P40261). Described as above. The note with it: MTase-Glo luminescence, SAH detection, recombinant enzyme; measured here: NNMT max response; stronger effect = lower value.
Chain of Nicotinamide N-methyltransferase (Homo sapiens) (P40261 whole entry, looked up): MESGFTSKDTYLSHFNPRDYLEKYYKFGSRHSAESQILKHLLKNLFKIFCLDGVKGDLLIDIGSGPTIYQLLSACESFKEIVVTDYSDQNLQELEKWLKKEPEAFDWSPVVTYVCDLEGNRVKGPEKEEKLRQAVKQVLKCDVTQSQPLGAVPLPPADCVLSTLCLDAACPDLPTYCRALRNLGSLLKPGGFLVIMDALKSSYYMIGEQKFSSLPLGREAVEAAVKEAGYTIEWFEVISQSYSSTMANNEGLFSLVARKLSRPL
Experiment [9] deals with Phenylethanolamine N-methyltransferase (Homo sapiens) (UniProt P11086). The description is as above. As to conditions: MTase-Glo luminescence, SAH detection, recombinant enzyme; measured here: PNMT max response; stronger effect = lower value.
Chain of Phenylethanolamine N-methyltransferase (Homo sapiens) (P11086 whole entry, looked up): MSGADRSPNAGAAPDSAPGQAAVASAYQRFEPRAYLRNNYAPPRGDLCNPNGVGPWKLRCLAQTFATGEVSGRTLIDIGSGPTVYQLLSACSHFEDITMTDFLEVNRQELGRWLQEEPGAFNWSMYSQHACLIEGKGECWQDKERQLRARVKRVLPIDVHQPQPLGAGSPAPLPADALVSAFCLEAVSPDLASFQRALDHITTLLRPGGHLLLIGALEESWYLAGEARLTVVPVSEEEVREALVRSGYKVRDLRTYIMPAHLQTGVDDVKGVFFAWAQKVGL
Experiment [10] can be described thus: Primary fluorescence-based thiol-reactive (MSTI) qHTS assay for identification of artifact compounds. (AID 1845221). Also: nearly all actives have a fitted effect of over 65% in size. Also: potency is read from the fitted curve at half-maximal effect.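 As to activity change, negative = thiol reactive: thiol-reactive compounds lower the probe fluorescence signal.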 A digest of the protocol:
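Probe: MSTI 4 uM, PBS pH 7.4, 2% DMSO. Incubation 1 h, RT, light-protected. Readout fluorescence 525/598 nm.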

Another experiment has as its system PA-1. The experiment can be described thus: Primary qHTS to identify gynecologic anti-cancer compounds using libraries of approved drugs and bioactive compounds (AID 1345084). Also: nearly all actives have a fitted effect of over 55% in size. Also: potency is read from the fitted curve at half-maximal effect. As to conditions: Gynecologic cancer cell panel viability, ATPlite luminescence, 48 h; series mostly up to 57.5 µM. A digest of the protocol:
as §2

Experiment [11] can be described thus: P-glycoprotein substrates identified in KB-3-1 adenocarcinoma cell line, qHTS therapeutic library screen (AID 1346986).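 Also: potency is read from the fitted curve at half-maximal effect; potency is for cytotoxicity meaning loss of cell viability; nearly all actives have a fitted effect of over 60% in size.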 A digest of the protocol:
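Compounds were tested in dose-response against KB-3-1 and KB-8-5-11 cells at 37 degree C for 72 h, and viability was measured by luminescence. AC50 values came from curve fitting with class-based activity calls.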

In the next experiment the test system is NIH3T3. The experiment can be described thus: Cytotoxic Profiling of Annotated Libraries Using Quantitative High-Throughput Screening (AID 1296008). Also: nearly all actives have a fitted effect of over 60% in size. Also: potency is read from the fitted curve at half-maximal effect. The note with it: Five cell lines viability, CellTiter-Glo ATP luminescence, 48-72 h; max response: stronger effect = lower value. A digest of the protocol:
as §1

The test system of another experiment is HACAT. The experiment can be described thus: qHTS assay to identify novel small-molecules to repurpose for Merkel cell carcinoma treatment (AID 1296009). Also: nearly all actives have a fitted effect of over 60% in size. The note with it: MCC and control cell lines, CellTiter-Glo viability, 72 h; at 44.8 µM (top of the series) unless noted. The method, boiled down: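 Cells were incubated with compound for 72 hr at 37 degree celsius before CellTiter-Glo addition. Luminescence was normalized with no-cell wells as full cytotoxicity and DMSO as baseline.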

SMILES strings stand for the structures. Inconclusive results are not listed. Activity calls are given as the source filed them. Unless noted, calls follow the shape of the dose curve; as a rule, active = well fitted curve in the direction sought with a large enough effect; inconclusive = small, poorly fitted or top-dose-only effect, or another doubt; inactive = no such curve, though single readings can be large; an effect the other way counts as inactive or inconclusive.

From PubChem BioAssay (NCATS) come the findings set out here.

Chain of Cytochrome P450 2C9 (Homo sapiens) (P11712 whole entry, looked up): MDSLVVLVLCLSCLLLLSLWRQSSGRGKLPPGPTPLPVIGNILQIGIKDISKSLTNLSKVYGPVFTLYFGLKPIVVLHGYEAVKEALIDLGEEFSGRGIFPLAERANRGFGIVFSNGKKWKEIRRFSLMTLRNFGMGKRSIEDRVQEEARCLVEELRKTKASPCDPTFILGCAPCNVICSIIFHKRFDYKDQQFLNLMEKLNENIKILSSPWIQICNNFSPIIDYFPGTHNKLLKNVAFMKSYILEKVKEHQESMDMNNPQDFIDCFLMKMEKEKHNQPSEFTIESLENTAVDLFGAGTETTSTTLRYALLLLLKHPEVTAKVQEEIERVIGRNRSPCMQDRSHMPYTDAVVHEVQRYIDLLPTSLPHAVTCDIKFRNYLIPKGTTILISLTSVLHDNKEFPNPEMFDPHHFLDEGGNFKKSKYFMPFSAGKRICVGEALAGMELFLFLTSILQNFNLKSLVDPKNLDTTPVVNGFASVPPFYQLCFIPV

For the molecule `Cc1ccc2c(Nc3ccc(Cl)cc3)nccc2c1Nc1ncccc1-c1ncnc2nc[nH]c12`, the Potency entry in experiment [1] is “inactive”. The Potency in experiment [2] is 12 µM (active); in experiment [3], 12 µM (active); with CRL-7250, 14.6 µM (active); in the experiment with SKOV3 it was 15.8 µM (active).
With `O=C(NNc1ccccc1)c1ccncc1`, the Potency entry (in experiment [4]; in [1]; in experiment [5]; in the experiment with CAOV3) was “inactive” each time.
For the molecule `CN1CCN(C(=O)c2ccc(Nc3nccc(-c4cccs4)n3)cc2Cl)CC1`, the Potency in experiment [4] was 18.4 µM (active); in experiment [2] it was 21.3 µM (active); in experiment [3], 0.674 µM (active). Moreover, the Potency result (in experiment [1]; in [10]; in the experiment with PA-1; in the experiment on SKOV3) was “inactive” in each case. Also, the values for the activity in experiment [6], in experiment [8] and in experiment [9] were -2.55%, -31.1% and -3.47%, respectively. Moreover, in [7], the activity change, negative = inhibition was found to be 0%.
`C[C@@H]1COCCN1c1cc(C2(S(C)(=N)=O)CC2)nc(-c2ccnc3[nH]ccc23)n1` (some centres undefined): the Potency in experiment [11] was 6.51 µM (active); in the experiment with NIH3T3 it was 4.17 µM (active).
With `CN(CCCNC(=O)c1ccc2nc3c(c(Cl)c2c1)CCCC3)Cc1ccccc1`, the Potency entry (in [1]; with CAOV3; with PA-1; in the experiment on SKOV3) was “inactive” each time. Also, the Potency in [2] was 1.34 µM (active); in experiment [3] it was 15.1 µM (active).
For `Cc1[nH]c(/C=C2\C(=O)Nc3ccc(F)cc32)c(C)c1C(=O)NC[C@H](O)CN1CCOCC1`, the results for the Potency (in experiment [11]; with CRL-7250) were 14.6 µM (active) and 6.51 µM (active), respectively. In addition, the Potency entry in experiment [1], in experiment [2] and in [3] was “inactive” in each case.
With `O=C(Nc1ccc(F)cc1)N1CCc2ccccc2C1c1ccc(C(F)(F)F)cc1` (centres undefined), the Potency in experiment [4] was 20.6 µM (active); in [2], 9.52 µM (active); in experiment [3], 5.35 µM (active); in [10] it was 0.0474 µM (active). In addition, the Potency result (in experiment [1]; in the experiment with PA-1) was “inactive” each time.
For the molecule `CC1(C)CC[C@]2(C(=O)OC3OC(CO)C(O)C(O)C3O)CC[C@]3(C)C(=CCC4[C@@]5(C)CC[C@H](OC6OC(C(=O)O)C(O)C(O)C6O)C(CO)(CO)C5CC[C@]43C)[C@@H]2C1` (some centres undefined), the outcome in experiment [4] is “inactive [at 9.29 µM]”. Further, in experiment [1], the Potency entry was “inactive”. Further, the activity change, negative = thiol reactive in experiment [10] is 84.5% [at 11.5 µM] (inactive). The Potency was 2.46 µM (active) in the experiment with CRL-7250 and 3.16 µM (active) in the experiment with PA-1.
With `CCC(=O)c1cc(-c2ccc(Cl)cc2)n(-c2ccc(S(N)(=O)=O)cc2)c1C`, the Potency entry (in experiment [1]; in the experiment with PA-1) was “inactive” each time. Besides, the outcome in the experiment on CRL-7250 is “inactive”.
For the molecule `CC1(C)CC23[C@@H]4CC(=O)[C@@H]2COC(=O)[C@@H]3CC[C@H]41`, the Potency entry (in experiment [1]; in experiment [10]; in the experiment with PA-1) was “inactive” throughout.
In the case of `O=C1c2c(O[C@@H]3O[C@H](CO)[C@@H](O)[C@H](O)[C@H]3O)cc(O)cc2OC1(O)Cc1ccc(O)cc1` (some centres undefined), the Potency entry (in [1]; in the experiment with PA-1) was “inactive” throughout. In addition, the outcome in the experiment with HACAT is “inactive [at 17.4 µM]”. In addition, in the experiment on CAOV3, the Potency is 10 µM (active).
